Source: PubChem
This is a sample that favours compounds with a hit; in the whole collection about 13% have one here.
Marburg entry inh: qHTS for inhibitors of binding or entry into cells for Marburg Virus; Marburg virus pseudotyped entry inhibition, cell reporter; Potency, µM (top dose mostly 37.8 µM), without a hit: top-dose activity change, negative = inhibition, actives largely listed as inhibitors; 300,000 tested, 1.8% active; AID 540276, 2011; calls by dose curve; tested in HEK293 cells; also: potency is read from the fitted curve at half-maximal effect; % is scaled to controls: 0 for no effect and ±100 for the full control effect
CHX counter: Cycloheximide Counterscreen for Small Molecule Inhibitors of Shiga Toxin; cell reporter, cycloheximide protein synthesis inhibition counterscreen; 300,000 tested, 12% active; max response, %; in the data active = max response mostly above about 13%, no sharp cut-off; inactive = mostly below about 14%; also: read at 38.3 µM for the half of the compounds with a filed dose; 0% is about no effect
HCV inh: qHTS Assay for Inhibitors of Hepatitis C Virus (HCV). AID 651820, 2012. 340,000 tested, 3.4% active. Huh7.5.1 HCVcc-Cre infection, luciferase reporter, 44 h. Potency, µM (top dose mostly 41.8 µM), for the others: top-dose activity change, negative = inhibition, hits mostly inhibitors; active = well fitted inhibition curve with a large enough effect; inconclusive = small, poorly fitted or top-dose-only effect, or another doubt; inactive = no such curve, though single readings can be large or run the other way; also: potency is read from the fitted curve at half-maximal effect; % is scaled to controls: 0 for no effect and ±100 for the full control effect
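1,000 cells/well; 4 h culture; + compound; + HCVcc-Cre (~0.5 moi); 44 h; luciferase substrate, RT 15 min; read 15 sec.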
FMDV inh: High Throughput Screening for Foot and Mouth Disease Virus Antivirals. Potency, µM (highest dose often 57.9 µM), for inactives: top-dose activity change, negative = inhibition, actives largely listed as inhibitors. 410,000 tested, 1.2% active. FMDV antiviral cell-based qHTS; calls by dose curve; tested in HEK293T cells; also: read-out not given here; potency is read from the fitted curve at half-maximal effect; % is scaled to controls: 0 for no effect and ±100 for the full control effect; nearly all actives have a fitted effect of over 45% in size
Shiga toxin inh: A qHTS for Small Molecule Inhibitors of Shiga Toxin; Vero cells, Shiga toxin protein synthesis inhibition reporter; inhibition, % at 38.7 µM; 290,000 tested, 9.2% active; in the data active = inhibition mostly above about 28%, no sharp cut-off; inactive = mostly below about 43%; also: 0% is about no effect
LASV entry inh: qHTS for Inhibitors of binding or entry into cells for Lassa Virus. Lassa virus pseudotype entry inhibition, cell reporter. Potency, µM (doses to about 37.9 µM), inactives show top-dose activity change, negative = inhibition, usual class: inhibitors. 300,000 tested, 1.2% active. AID 540256, 2011; calls by dose curve; tested in HEK293 cells; also: potency is read from the fitted curve at half-maximal effect; % is scaled to controls: 0 for no effect and ±100 for the full control effect; nearly all actives have a fitted effect of over 50% in size
The depositor's hits bear a star; [ ] = another dose, or the depositor's remark.

For COc1ccc(NC(=O)Nc2nnc([C@@H]3C[C@H](O)[C@@H](CO)O3)s2)cc1 the results were FMDV inh -6%.
For Nc1nnc(SCC(=O)Nc2ccc(N3CCOCC3)c(Cl)c2)s1 the results were Marburg entry inh -7%, CHX counter 21*, HCV inh inconclusive, FMDV inh 0%, Shiga toxin inh 34 and LASV entry inh 28%.
`CCNc1ccc(Br)cc(C(=O)/C=C/c2ccc3c(c2)OCO3)c1=O` gave Marburg entry inh -2%, CHX counter 13, HCV inh 11%, FMDV inh inconclusive, Shiga toxin inh 15 and LASV entry inh -26%.
Screening CCOc1c(Cl)cc(CNc2nnnn2C)cc1OC returned Marburg entry inh 4%[46.1 µM], CHX counter 1, HCV inh 17%, FMDV inh -4%, Shiga toxin inh -9 and LASV entry inh 3%[46.1 µM].
`CC(C)C[C@@H](CN1CCCC1CN1C(=S)NC[C@@H]1Cc1ccc(O)cc1)N1C[C@H](Cc2ccccc2)N(CC2CCCCC2)C1=S` (some centres undefined) gave HCV inh 22µM* and FMDV inh inconclusive.
For O=C(Nc1cc(Cl)cc(Cl)c1)c1cccc(OC(F)F)c1 the results were Marburg entry inh -12%, CHX counter 15*, HCV inh inconclusive, FMDV inh 40µM*, Shiga toxin inh 17 and LASV entry inh -14%.
COCC1CCN(C(=O)c2cc(COc3ccc4ncccc4c3)on2)CC1 was read as Marburg entry inh -19%[46.1 µM], CHX counter 1, HCV inh 1.1µM*, FMDV inh inconclusive, Shiga toxin inh -11 and LASV entry inh inconclusive.
Screening COc1ccc(-c2noc(N3CCC(C(=O)Nc4cccc(C)c4C)CC3)n2)cc1 returned FMDV inh -6% and LASV entry inh 22%[46.1 µM].
`O=C(COc1ccc(Cl)cc1)Nc1ccc(C(=O)NCc2cccnc2)cc1` gave Marburg entry inh -27%, CHX counter -2, HCV inh 13µM*, FMDV inh 14µM*, Shiga toxin inh -7 and LASV entry inh -22%.
For Cn1c(=O)c2c(nc(CN3CCN(C(=O)c4ccco4)CC3)n2CCCO)n(C)c1=O the results were CHX counter -2, HCV inh 8%, FMDV inh -7% and Shiga toxin inh -6.
For Cc1nc2ccccc2c2nc(NC(=O)C(F)(F)F)nn12 the results were Marburg entry inh -9%[46.1 µM], CHX counter -1, HCV inh 7%, FMDV inh 5%, Shiga toxin inh 5 and LASV entry inh inconclusive.
COc1ccc(NC(=O)c2cccs2)cn1 was read as Marburg entry inh 7%[46.1 µM], CHX counter 26*, HCV inh 5%, FMDV inh 16%, Shiga toxin inh 61* and LASV entry inh inconclusive.
For Cc1ccc(-c2nc(-c3ccccc3)no2)cc1 the results were Marburg entry inh inconclusive, CHX counter 38*, HCV inh 10%, FMDV inh 11µM*, Shiga toxin inh 64* and LASV entry inh inconclusive.
Screening CCOc1cc(N2CCOCC2)c(OCC)cc1NC(=O)COc1cccc(CC)c1 returned HCV inh 10µM* and FMDV inh -21%.
For Cc1c(/C=N/NC(=O)c2cc(C(C)(C)C)[nH]n2)c2ccccc2n1C the results were Marburg entry inh 13%[46.1 µM], CHX counter -3, HCV inh 11%, FMDV inh 41%, Shiga toxin inh -3 and LASV entry inh -4%.
For Cn1c(SCc2ccccc2[N+](=O)[O-])nnc1-c1cccnc1 the results were Marburg entry inh inconclusive, CHX counter 24*, HCV inh 36%, FMDV inh 25%, Shiga toxin inh 51* and LASV entry inh inconclusive.
COc1cc(SC)ccc1C(=O)NCCc1c[nH]c2ccccc12 was read as Marburg entry inh inconclusive, CHX counter 27*, HCV inh inconclusive, FMDV inh 6%, Shiga toxin inh 59 and LASV entry inh inconclusive.
For CC(C)c1ccc(N(CC(=O)NN=C2CCN(C)CC2)S(=O)(=O)c2ccccc2)cc1 the results were Marburg entry inh -10%[46.1 µM], CHX counter -3, HCV inh inconclusive, FMDV inh -11%, Shiga toxin inh -14 and LASV entry inh inconclusive.
